These results are taken from ChEMBL document CHEMBL3988442, “University of Dundee, Small-Polar-MMV Screening Library” (2021).

Holding throughout (design): scale not given: direction of the effect not stated beside the values
Test [1] deals with Protein translocase subunit SecA (Escherichia coli (strain K12)) (UniProt P10408). In words: Assay to Identify E. coli SecA ATPase Inhibitors. The class given is functional. Conditions: 30 µM.
In test [2] the target is T1, Ubiquitin-activating enzyme e1, putative (Leishmania donovani (strain BPK282A1)) (UniProt E9BSI1).
T1 sequence (whole entry): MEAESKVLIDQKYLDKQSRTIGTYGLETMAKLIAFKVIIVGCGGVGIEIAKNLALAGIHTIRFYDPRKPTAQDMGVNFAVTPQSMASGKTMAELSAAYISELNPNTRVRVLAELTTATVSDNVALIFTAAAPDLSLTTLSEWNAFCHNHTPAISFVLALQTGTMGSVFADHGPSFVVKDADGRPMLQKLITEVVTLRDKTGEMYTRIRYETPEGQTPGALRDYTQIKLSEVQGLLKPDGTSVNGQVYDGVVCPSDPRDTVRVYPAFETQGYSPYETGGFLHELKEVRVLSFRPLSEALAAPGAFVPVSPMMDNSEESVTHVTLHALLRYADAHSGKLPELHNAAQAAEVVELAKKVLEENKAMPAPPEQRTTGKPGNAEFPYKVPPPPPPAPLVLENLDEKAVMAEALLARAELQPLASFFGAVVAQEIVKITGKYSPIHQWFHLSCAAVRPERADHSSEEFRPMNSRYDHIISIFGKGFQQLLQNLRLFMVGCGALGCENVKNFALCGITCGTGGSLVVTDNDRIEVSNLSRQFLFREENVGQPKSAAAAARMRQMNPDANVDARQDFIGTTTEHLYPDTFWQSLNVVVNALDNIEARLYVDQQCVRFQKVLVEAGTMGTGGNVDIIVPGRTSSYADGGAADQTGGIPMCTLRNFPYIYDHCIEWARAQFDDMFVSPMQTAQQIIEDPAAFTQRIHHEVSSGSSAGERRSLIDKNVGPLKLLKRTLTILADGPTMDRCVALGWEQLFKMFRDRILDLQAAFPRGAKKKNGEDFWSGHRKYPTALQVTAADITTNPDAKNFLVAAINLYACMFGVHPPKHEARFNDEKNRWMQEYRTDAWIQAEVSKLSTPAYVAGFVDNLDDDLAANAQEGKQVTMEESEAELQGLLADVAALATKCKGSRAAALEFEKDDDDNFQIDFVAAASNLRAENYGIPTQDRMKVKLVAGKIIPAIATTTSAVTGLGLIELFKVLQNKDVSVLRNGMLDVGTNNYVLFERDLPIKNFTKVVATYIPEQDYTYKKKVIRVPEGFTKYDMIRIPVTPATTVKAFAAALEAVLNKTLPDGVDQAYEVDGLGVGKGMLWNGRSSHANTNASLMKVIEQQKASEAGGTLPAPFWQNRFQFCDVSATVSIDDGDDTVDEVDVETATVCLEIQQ
In words: Leishmania donovani Ubiquitin Activating Enzyme (LdE1). The class given is functional. Conditions: 30 µM.

The target of test [3] is AMP-activated protein kinase, AMPK (Homo sapiens) (UniProt P54646+O43741+P54619+Q9UGJ0+Q9Y478+Q13131+Q9UGI9). Put plainly: AMP-dependent Kinase enzyme assay. An in vitro enzyme assay that detects ADP turnover that is directly proportional to AMPK activity. This uses naive AMPK that is activated during the assay with MK-8722. The test is classed as functional. Conditions: 30 µM.

The target of test [4] is Sialic acid-binding Ig-like lectin 9 (Homo sapiens) (UniProt Q9Y336). Put plainly: Hs-Siglec9 ALPHAscreen SOP 20170721. The conditions noted are these: 10 µM. (In general: In Alpha technology, singlet oxygen from a donor bead excites a nearby acceptor bead.)
Sequence of Sialic acid-binding Ig-like lectin 9 (Homo sapiens) (Q9Y336 whole entry): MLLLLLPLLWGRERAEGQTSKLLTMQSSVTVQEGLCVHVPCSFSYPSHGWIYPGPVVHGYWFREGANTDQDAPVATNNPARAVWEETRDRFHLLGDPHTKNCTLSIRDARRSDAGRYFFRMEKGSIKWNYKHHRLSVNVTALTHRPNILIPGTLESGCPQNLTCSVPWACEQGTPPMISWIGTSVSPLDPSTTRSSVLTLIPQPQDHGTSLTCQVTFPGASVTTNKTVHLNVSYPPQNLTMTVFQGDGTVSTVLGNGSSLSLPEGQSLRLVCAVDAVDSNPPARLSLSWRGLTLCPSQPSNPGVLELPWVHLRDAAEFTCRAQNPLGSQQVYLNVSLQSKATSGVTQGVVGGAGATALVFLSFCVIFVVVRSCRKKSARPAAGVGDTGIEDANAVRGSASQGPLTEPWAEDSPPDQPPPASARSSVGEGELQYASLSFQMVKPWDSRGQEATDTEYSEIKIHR
For another test, the system named is Trypanosoma cruzi. Put plainly: Trypanosoma cruzi phosphomannomutase and mannose-1-phosphate guanylyltransferase assay. The class given is functional. Conditions: 10 µM.
Test [5] concerns the target T2, Arginase-2, mitochondrial (Homo sapiens) (UniProt P78540).
T2 sequence (whole entry): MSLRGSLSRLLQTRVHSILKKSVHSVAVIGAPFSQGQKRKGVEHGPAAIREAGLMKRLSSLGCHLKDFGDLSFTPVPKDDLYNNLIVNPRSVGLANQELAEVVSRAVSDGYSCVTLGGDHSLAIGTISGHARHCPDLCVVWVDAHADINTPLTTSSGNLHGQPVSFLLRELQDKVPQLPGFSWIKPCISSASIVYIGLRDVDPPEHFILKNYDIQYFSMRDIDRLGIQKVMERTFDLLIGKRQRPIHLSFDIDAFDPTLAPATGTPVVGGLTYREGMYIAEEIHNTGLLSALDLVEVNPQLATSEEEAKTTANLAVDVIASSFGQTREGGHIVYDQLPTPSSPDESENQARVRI
Put plainly: in vitro enzyme assay to detect the production of urea directly proportional to the activity of Arginase II. Note: in the data most compounds retested in dose-response had high values. The class given is functional. The conditions noted are these: 33.3 µM.

In test [6] the target is T3, Proteasome subunit beta (Trypanosoma cruzi) (UniProt O96673).
T3 sequence (whole entry): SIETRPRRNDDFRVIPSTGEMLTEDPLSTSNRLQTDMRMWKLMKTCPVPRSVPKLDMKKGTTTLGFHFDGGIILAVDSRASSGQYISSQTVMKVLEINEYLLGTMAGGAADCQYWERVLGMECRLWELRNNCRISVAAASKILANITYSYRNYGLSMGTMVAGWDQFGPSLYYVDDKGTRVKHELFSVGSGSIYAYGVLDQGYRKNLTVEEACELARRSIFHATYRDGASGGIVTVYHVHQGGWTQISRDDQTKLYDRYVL
In words: Trypanosoma cruzi proteasome chymotrypsin-like activity (TcProtChymo) assay. Note: in the data most compounds retested in dose-response had high values. The class given is functional. The conditions noted are these: 9.37 µM.

For the next test, the species on record is Homo sapiens. Put plainly: To identify inhibition of the IFN signalling (Jak-Stat) pathway via expression of an eGFP reporter gene under the control of an IFN-stimulated response element (ISRE) containing MxA promoter. The class given is functional. The conditions noted are these: 30 µM. (In general: Reporter assays use an easily measured gene product as a stand-in for the process of interest.)

Test [7] concerns the target T4, Tyrosyl-tRNA synthetase, putative (Trypanosoma cruzi (strain CL Brener)) (UniProt Q4DSP6).
T4 sequence (whole entry): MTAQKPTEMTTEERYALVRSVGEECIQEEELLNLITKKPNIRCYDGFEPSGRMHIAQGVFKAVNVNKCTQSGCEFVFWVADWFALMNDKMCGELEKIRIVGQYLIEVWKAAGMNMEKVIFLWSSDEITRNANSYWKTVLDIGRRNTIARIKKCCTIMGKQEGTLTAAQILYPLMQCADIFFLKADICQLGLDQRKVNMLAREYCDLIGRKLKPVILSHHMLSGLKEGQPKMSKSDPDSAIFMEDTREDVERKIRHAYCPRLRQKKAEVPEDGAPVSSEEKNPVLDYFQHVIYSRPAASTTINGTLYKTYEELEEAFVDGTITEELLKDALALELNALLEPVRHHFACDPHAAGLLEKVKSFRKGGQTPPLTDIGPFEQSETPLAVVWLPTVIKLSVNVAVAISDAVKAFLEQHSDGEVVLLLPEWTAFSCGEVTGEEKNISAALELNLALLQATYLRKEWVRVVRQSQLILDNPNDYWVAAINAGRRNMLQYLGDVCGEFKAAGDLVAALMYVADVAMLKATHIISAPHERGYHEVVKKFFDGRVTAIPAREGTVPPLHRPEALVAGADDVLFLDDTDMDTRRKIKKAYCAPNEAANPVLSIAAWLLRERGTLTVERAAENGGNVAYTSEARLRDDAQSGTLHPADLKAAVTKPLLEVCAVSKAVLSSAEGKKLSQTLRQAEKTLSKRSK
In words: Trypanosoma cruzi tyrosyl tRNA synthetase (TcYRS) _High Tyrosine SOP. Note: in the data most compounds retested in dose-response had high values. The test is classed as functional. Conditions: 30 µM.

In test [8] the target is T4, Tyrosyl-tRNA synthetase, putative (Trypanosoma cruzi (strain CL Brener)). In words: Trypanosoma cruzi tyrosyl tRNA synthetase (TcYRS) SOP. The test is classed as functional. Conditions: 30 µM.
For test [9], the target named is Chromo domain-containing protein 1 (Saccharomyces cerevisiae (strain ATCC 204508 / S288c) (Baker's yeast)) (UniProt P32657). Put plainly: ScCHD-1 Enzyme Inhibition Assay. Note: in the data most compounds retested in dose-response had high values. The conditions noted are these: 30 µM. The class given is functional.
Sequence of Chromo domain-containing protein 1 (Saccharomyces cerevisiae (strain ATCC 204508 / S288c) (Baker's yeast)) (P32657 whole entry, the tested form may be a part): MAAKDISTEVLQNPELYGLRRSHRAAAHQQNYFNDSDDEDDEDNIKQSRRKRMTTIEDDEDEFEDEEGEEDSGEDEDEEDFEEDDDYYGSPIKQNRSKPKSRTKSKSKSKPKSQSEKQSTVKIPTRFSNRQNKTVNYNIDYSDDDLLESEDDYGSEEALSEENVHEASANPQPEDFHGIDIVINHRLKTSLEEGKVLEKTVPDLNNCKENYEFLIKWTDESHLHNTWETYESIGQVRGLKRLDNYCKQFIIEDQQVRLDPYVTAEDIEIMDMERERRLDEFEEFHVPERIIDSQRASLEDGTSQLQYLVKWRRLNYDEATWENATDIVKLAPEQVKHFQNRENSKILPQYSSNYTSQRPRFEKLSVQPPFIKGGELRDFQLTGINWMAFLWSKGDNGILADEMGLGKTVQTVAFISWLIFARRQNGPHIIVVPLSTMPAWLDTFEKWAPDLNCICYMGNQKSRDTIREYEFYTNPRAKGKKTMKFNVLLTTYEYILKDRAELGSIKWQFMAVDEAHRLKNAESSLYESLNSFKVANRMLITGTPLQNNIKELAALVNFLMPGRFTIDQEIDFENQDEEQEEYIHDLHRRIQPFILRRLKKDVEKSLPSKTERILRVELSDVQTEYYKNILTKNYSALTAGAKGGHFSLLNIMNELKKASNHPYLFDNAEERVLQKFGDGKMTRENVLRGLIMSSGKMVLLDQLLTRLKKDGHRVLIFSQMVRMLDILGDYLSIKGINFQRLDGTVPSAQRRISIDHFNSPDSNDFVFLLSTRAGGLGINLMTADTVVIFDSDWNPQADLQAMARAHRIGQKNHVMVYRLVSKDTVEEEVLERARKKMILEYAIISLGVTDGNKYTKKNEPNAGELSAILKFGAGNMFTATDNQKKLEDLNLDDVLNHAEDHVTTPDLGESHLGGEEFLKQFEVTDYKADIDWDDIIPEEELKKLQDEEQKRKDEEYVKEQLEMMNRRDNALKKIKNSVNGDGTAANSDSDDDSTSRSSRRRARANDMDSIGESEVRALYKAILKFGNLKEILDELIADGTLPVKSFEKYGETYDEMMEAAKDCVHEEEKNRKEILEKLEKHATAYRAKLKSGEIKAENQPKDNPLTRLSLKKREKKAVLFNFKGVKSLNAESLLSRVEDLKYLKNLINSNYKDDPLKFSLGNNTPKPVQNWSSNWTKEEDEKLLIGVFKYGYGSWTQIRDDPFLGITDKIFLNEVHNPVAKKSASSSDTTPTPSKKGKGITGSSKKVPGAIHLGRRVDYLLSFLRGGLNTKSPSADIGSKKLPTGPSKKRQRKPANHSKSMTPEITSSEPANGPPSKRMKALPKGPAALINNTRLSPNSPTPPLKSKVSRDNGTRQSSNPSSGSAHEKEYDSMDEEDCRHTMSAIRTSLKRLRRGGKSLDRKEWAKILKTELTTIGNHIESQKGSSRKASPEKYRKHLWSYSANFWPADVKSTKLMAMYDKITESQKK

The structures appear in SMILES notation. For some of these results: Results with a measured potency or affinity are listed apart.

Sequence of Protein translocase subunit SecA (Escherichia coli (strain K12)) (P10408 whole entry): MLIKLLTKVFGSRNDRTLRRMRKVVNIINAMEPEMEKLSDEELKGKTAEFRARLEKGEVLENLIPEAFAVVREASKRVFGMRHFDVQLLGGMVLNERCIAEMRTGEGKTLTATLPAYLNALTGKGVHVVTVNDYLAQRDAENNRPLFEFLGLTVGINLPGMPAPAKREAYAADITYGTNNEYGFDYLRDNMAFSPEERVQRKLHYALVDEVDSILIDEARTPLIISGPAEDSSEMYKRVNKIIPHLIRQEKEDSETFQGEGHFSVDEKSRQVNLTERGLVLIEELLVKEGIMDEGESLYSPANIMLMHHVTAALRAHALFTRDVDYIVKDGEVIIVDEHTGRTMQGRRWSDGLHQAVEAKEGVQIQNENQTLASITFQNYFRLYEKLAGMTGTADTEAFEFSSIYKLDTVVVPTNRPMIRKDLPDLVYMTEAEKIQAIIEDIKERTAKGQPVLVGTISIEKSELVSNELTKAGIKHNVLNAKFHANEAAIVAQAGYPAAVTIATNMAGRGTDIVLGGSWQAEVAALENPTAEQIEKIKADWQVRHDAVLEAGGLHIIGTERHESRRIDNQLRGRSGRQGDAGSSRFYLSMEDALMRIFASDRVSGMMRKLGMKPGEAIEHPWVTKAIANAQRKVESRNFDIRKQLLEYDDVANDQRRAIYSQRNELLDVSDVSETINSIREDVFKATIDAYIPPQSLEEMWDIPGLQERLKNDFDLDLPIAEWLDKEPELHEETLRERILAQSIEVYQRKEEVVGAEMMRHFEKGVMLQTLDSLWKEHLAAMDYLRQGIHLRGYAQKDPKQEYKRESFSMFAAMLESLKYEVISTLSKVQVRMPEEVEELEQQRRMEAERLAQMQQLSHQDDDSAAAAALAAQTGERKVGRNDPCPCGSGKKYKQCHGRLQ

On to `COc1cccc(CNC(=O)C(c2cccc(F)c2)N2CCOCC2)c1` (stereo unspecified), for which the Percent Effect in [1] is -6.42%; in [2], 18.4%; in test [3], -1.09%; in [4] it was 6.14%; in the test with Trypanosoma cruzi, 2.82%; in [5], -5.92%. Besides, the Percent Effect in test [6] was 4.12%; in the test listed under Homo sapiens, 5.78%; in test [7] it was 6.38%; in test [8] it was 18.2%; in test [9], -11.1%.
For `O=C1CC(c2ccccc2F)c2c(n3ccsc3nc2=O)N1` (stereo unspecified), the Percent Effect in [1] is -2.59%; in [2], 9.33%; in [3], 1.41%; in test [4], 7.25%; in the test with Trypanosoma cruzi, 2.95%; in test [5], -5.46%. The Percent Effect in [6] is 7.76%; in the test filed under Homo sapiens it was 2.76%; in [7] it was 4.23%; in test [8], 12.8%; in [9], -9.93%.
Consider `CCOCC1CN(C(=O)c2cccn2C)Cc2cnn(CC3CC3)c21` (stereo unspecified), for which the Percent Effect in test [1] is -4.01%; in test [2] it was 5.2%; in test [3], -0.603%; in test [4] it was 8.24%; in the test with Trypanosoma cruzi, 0.69%; in [5], -12.3%. In addition, the Percent Effect in [6] is 3.48%; in the test listed under Homo sapiens, 6.88%; in test [7], 11.6%; in [8], 16.7%; in test [9], -8.59%.
`CNS(=O)(=O)Cc1ccc(CNC(=O)c2cccc(C)n2)cc1`: the Percent Effect in test [1] was -2.39%; in [2] it was 23.4%; in test [3], 0.0556%; in [4], 2.86%; in the test with Trypanosoma cruzi it was 4.12%; in test [5] it was -3.92%. For the same molecule, the Percent Effect in test [6] is 5.57%; in the test listed under Homo sapiens, 15.5%; in test [7], 11.7%; in [8], 21.9%; in test [9], -7.52%.
Regarding `O=C(CCc1nc2cccnc2[nH]1)NCc1ccc2c(c1)OCO2`, the Percent Effect is -3.15% in test [1]; 12% in [2]; 2.23% in [3]; 0.158% in test [4]; 0% in the test with Trypanosoma cruzi; -10.4% in test [5]. Moreover, the Percent Effect in test [6] is 14.1%; in the test listed under Homo sapiens it was -11.6%; in test [7] it was 9.52%; in test [8], 17.9%; in [9], -10%.
As to `CN(C)C(=O)NCc1cc2n(n1)CCN(C[C@H]1[C@@H]3CNC[C@@H]31)C2`, the Percent Effect was -4.24% in test [1]; 13.5% in test [2]; -5.71% in test [3]; 30.6% in [4]; 9.65% in the test on Trypanosoma cruzi; 15.7% in test [5]. For the same molecule, the Percent Effect is 9.65% in test [6]; 10.3% in the test listed under Homo sapiens; 3.7% in test [7]; 19.5% in [8]; -12.2% in test [9].
Take `Cc1cnn(CC2CCCN2CCCc2nc3ccccc3o2)c1` (stereo unspecified): the Percent Effect in [1] was -6.63%; in test [2], 13.5%; in test [3] it was -13.1%; in [4], 10.9%; in the test on Trypanosoma cruzi, 4.18%; in test [5], -4.99%. Besides, the Percent Effect in test [6] is 6.82%; in the test filed under Homo sapiens, 4.32%; in test [7] it was 6.93%; in [8] it was 18.3%; in [9] it was -7.36%.
On to `CN(CCC(F)(F)F)C(=O)C1CCCN1C(=O)OC(C)(C)C` (stereo unspecified), for which the Percent Effect in [1] is -3.42%; in test [2], 2.74%; in test [3], 0.924%; in test [4], -4.88%; in the test with Trypanosoma cruzi, 2.15%; in [5] it was 2.27%. For the same molecule, the Percent Effect in [6] is -2.31%; in the test filed under Homo sapiens, -3.94%; in test [7] it was 3.23%; in test [8], 2.5%; in [9] it was -0.543%.
In the case of `O=C(c1nc(=O)[nH][nH]1)N1CCCC(c2cc(C(F)(F)F)[nH]n2)C1` (stereo unspecified), the Percent Effect is -9.02% in test [1]; -8.11% in test [2]; -7.65% in [3]; 26.3% in test [4]; 11.2% in the test on Trypanosoma cruzi; 2.77% in test [5]. Besides, the Percent Effect was 10.8% in [6]; 15.2% in the test filed under Homo sapiens; 5.94% in test [7]; 13.4% in [8]; -7.89% in test [9].
As to `CN(C)C1CCN(C(=O)c2ccc(Cn3ccccc3=O)o2)CC1`, the Percent Effect in [1] is -2.62%; in test [2], 8.11%; in [3], 3.53%; in test [4], 12.9%; with Trypanosoma cruzi, 2.88%; in test [5] it was 0.924%. The Percent Effect was 0% in test [6]; 5.91% in the test listed under Homo sapiens; 6.93% in test [7]; 23.2% in test [8]; -4.27% in test [9].
Consider `CCN(CC)C(=O)c1nnn(-c2ccc(C)cc2)c1C1CC1`, for which the Percent Effect in test [1] is -2.41%; in test [2], 13.5%; in test [3], -1.1%; in [4], 9.18%; in the test with Trypanosoma cruzi, 6.04%; in [5], 1.29%. In addition, the Percent Effect in [6] is -1.62%; in the test filed under Homo sapiens, 6.05%; in test [7], 0%; in test [8] it was 18.3%; in test [9], -3.92%.
